As usually defined, the AC50 is the midpoint of the concentration-response curve, whichever way the signal moves.

Data on seven compounds can be found in PubChem BioAssay (EPA / NIEHS).

Inconclusive results are not listed. The source made the active and inactive calls. Rule for the calls, unless noted: active = hit-call score of the fitted dose curve at least 0.9, where 1 is the maximum; inconclusive = response in the unintended direction; inactive = score below 0.9.

For assay [1], the target named is Aryl hydrocarbon receptor (Homo sapiens) (UniProt P35869). The assay is described as follows: ATG_Ahr_CIS: Attagene CIS-FACTORIAL HepG2 Assay for human Aryl Hydrocarbon Receptor (Ahr) (AID 2282930; active = hit-call score of the fitted dose curve at least 0.9, where 1 is the maximum; inactive = score below 0.9). Conditions: HepG2 AhR cis-factorial reporter transcription; actives raise or lower the signal. In short, it runs like this:
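Endogenous factor activity is tracked through cis-promoter reporter units transfected into HepG2 cells. Transcript levels at 24 h are read by fluorescent RT-PCR and capillary electrophoresis, with activity in either direction scored relative to DMSO.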

The target of assay [2] is Nuclear receptor subfamily 1 group I member 3 (Homo sapiens) (UniProt Q14994). The assay is described as follows: ATG_CAR_TRANS: Attagene TRANS-FACTORIAL HepG2 Assay for human Constitutive Androstane Receptor (CAR) (AID 2282969).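 Note: activators raise reporter mRNA above DMSO so AC50 marks induction.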 To be noted: HepG2 Attagene TRANS-FACTORIAL CAR reporter. A digest of the protocol:
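HepG2 cells transiently transfected with GAL4-UAS reporter units; TRANS format reads activity of exogenous chimeric NR-Gal4 protein. After 24 h dosing, reporter mRNA quantified by RT-PCR, 6-FAM labelling and capillary electrophoresis; gain of signal fitted against DMSO.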

A short description of assay [3]: ATG_M_19_TRANS: Attagene TRANS-FACTORIAL HepG2 Assay for M19 Transcription Factor (Internal Marker) (AID 2282974). To be noted: HepG2 Attagene TRANS-FACTORIAL M19 internal marker reporter. In short, it runs like this: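 Cells: human HepG2, transiently transfected with multiplexed reporter transcription units. Exposure: 24 h. Detection: RT-PCR of reporter mRNA with capillary electrophoresis. Analysis: gain-of-signal vs DMSO.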

For assay [4], the target named is Estrogen-related receptor gamma (Homo sapiens) (UniProt P62508). The assay is described as follows: ATG_ERRg_TRANS: Attagene TRANS-FACTORIAL HepG2 Assay for human Estrogen-Related Receptor gamma (ERRg) (AID 2282977).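 Note: hits increase reporter signal over DMSO so potencies reflect activators.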 To be noted: HepG2 Attagene TRANS reporter, ERRg transactivation. A digest of the protocol:
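HepG2 cells transiently transfected with multiplexed GAL4-UAS reporter units driven by chimeric NR-Gal4 proteins; 24 h exposure. Reporter mRNA quantified by RT-PCR, fluorescent labelling, HpaI digestion and capillary electrophoresis; gain of signal vs DMSO.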

Assay [5] deals with Oxysterols receptor LXR-alpha (Homo sapiens) (UniProt Q13133). The assay is described as follows: ATG_LXRa_TRANS: Attagene TRANS-FACTORIAL HepG2 Assay for human Liver X Receptor alpha (LXRa) (AID 2282980). Conditions: HepG2 Attagene TRANS reporter, LXRa transactivation. A digest of the protocol: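 HepG2 cells transiently transfected with GAL4-UAS reporter units for chimeric NR-Gal4 proteins, exposed to chemicals for 24 h. Reporter mRNA quantified by RT-PCR and capillary electrophoresis; gain of signal fitted relative to DMSO.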

Assay [6] deals with Oxysterols receptor LXR-beta (Homo sapiens) (UniProt P55055). The assay can be described thus: ATG_LXRb_TRANS: Attagene TRANS-FACTORIAL HepG2 Assay for human Liver X Receptor beta (LXRb) (AID 2282981). To be noted: HepG2 Attagene TRANS GAL4-LXRb reporter, mRNA. In short, it runs like this: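 HepG2 cells transiently transfected with GAL4-UAS reporter units for chimeric NR-Gal4 proteins, dosed for 24 h. Reporter transcripts measured by RT-PCR and capillary electrophoresis; gain-of-signal fitting relative to DMSO.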

A short description of assay [7]: ATG_M_32_TRANS: Attagene TRANS-FACTORIAL HepG2 Assay for M32 Transcription Factor (Internal Marker) (AID 2282984). Conditions: HepG2 Attagene TRANS M32 internal marker reporter. A digest of the protocol:
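HepG2 cells transiently transfected with GAL4-UAS reporter units, dosed for 24 hours. Reporter mRNA quantified by RT-PCR, 6-FAM labelling, HpaI digestion and capillary electrophoresis; internal-marker signal fitted upward relative to DMSO.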

The target in assay [8] is Peroxisome proliferator-activated receptor gamma (Homo sapiens) (UniProt P37231). The assay is described as follows: ATG_PPARg_TRANS: Attagene TRANS-FACTORIAL HepG2 Assay for human Peroxisome Proliferator-activated Receptor-gamma (PPARg) (AID 2283007). In short, it runs like this:
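A TRANS-format multiplexed reporter assay measures activity of an exogenous chimeric NR-Gal4 protein in HepG2 cells. After 24 h of chemical exposure, reporter transcripts are amplified, fluorescently labelled and sized by capillary electrophoresis, with gain of signal scored against DMSO.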

The nature of assay [9]: ACEA_ER_AUC_viability: ACEA Biosciences xCELLigence Real-Time Cell Analysis on Estrogen Receptor Agonism for Viability (AID 2283782).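 Note: continuous compound exposure with impedance area under curve over 80 h; hit means loss of impedance signal meaning reduced cell growth or viability.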 A digest of the protocol: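 T47D cells preconditioned in phenol red-free RPMI with charcoal-stripped FBS, then dosed with 8-point 1:4 series from 100 uM (up to 0.5% DMSO). Impedance monitored up to ~80 h; area-under-curve loss versus DMSO taken as viability.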

In assay [10] the target is Nuclear receptor subfamily 4 group A member 2 (Homo sapiens) (UniProt P43354). The assay is described as follows: ATG_NURR1_TRANS: Attagene TRANS-FACTORIAL HepG2 Assay for human Nuclear Receptor Related Protein 1 (NURR1) (AID 2282985). To be noted: HepG2 Attagene TRANS reporter, mRNA readout. In short, it runs like this:
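HepG2 cells transiently transfected with NURR1-Gal4 chimera and GAL4-UAS reporter units; after 24 hr compound exposure, reporter mRNA quantified by RT-PCR and capillary electrophoresis; gain of signal fitted against DMSO.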

The target in assay [11] is human Peroxisome Proliferator-activated Receptor delta (PPARd), PPARD (gene 5467) (UniProt Q03181). The assay can be described thus: ATG_PPARd_TRANS: Attagene TRANS-FACTORIAL HepG2 Assay for human Peroxisome Proliferator-activated Receptor delta (PPARd) (AID 2283002). In short, it runs like this:
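Fluorescence from capillary electrophoresis of labelled RT-PCR reporter fragments gives the signal; DMSO sets baseline. Cells: HepG2 transiently carrying GAL4-UAS reporter units plus chimeric nuclear receptor-Gal4 proteins, exposed to chemicals for 24 h.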

In assay [12] the target is human RAR-related Orphan Receptor gamma (RORg), RORC (gene 6097) (UniProt P51449). The assay is described as follows: ATG_RORg_TRANS: Attagene TRANS-FACTORIAL HepG2 Assay for human RAR-related Orphan Receptor gamma (RORg) (AID 2283011). A digest of the protocol: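 HepG2 cells transiently transfected with GAL4-UAS reporter units and chimeric RORg-Gal4 construct; after 24 h chemical exposure, reporter mRNA measured by RT-PCR with fluorescent capillary electrophoresis, gain of signal fitted against DMSO.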

Assay [13] has as its target human Thyroid Receptor alpha (THRa1), THRA (gene 7067) (UniProt P10827). The assay is described as follows: ATG_THRa1_TRANS: Attagene TRANS-FACTORIAL HepG2 Assay for human Thyroid Receptor alpha (THRa1) (AID 2283014). A digest of the protocol: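 HepG2 cells transiently transfected with chimeric NR-Gal4 and GAL4-UAS reporter units, dosed 24 h. Reporter mRNA quantified by RT-PCR, fluorescent labeling, HpaI digestion and capillary electrophoresis; gain-of-signal fit versus DMSO.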

A short description of assay [14]: ATG_GAL4_TRANS: Attagene TRANS-FACTORIAL HepG2 Assay for GAL4 (Internal Marker) (AID 2282976). To be noted: HepG2 Attagene TRANS GAL4 internal marker reporter. A digest of the protocol: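 Background-control readout: GAL4-UAS reporter transcript in transiently transfected HepG2 cells after 24 h compound exposure. Measured by RT-PCR, 6-FAM primer extension, HpaI digest and capillary electrophoresis; gain-of-signal fit versus DMSO.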

A short description of assay [15]: TOX21_p53_BLA_p4_viability: Viability Assessment in the Tox21 HCT-116 p53 Agonism Beta-lactamase Assay, Phase 4 (AID 2283597).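 Note: hits lower the luminescence signal meaning cytotoxicity.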 In short, it runs like this:
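HCT-116 p53-bla cells, 4000/well, dosed after 5 h attachment and incubated 16 h at 37 °C, 5% CO2. Viability from CellTiter-Glo ATP luminescence after 30 min at room temperature, taken after the beta-lactamase read; loss of signal indicates cytotoxicity.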

Assay [16] deals with Retinoic acid receptor alpha (Homo sapiens) (UniProt P10276). The assay can be described thus: ATG_DR5_RAR_CIS: Attagene CIS-FACTORIAL HepG2 Assay for human Retinoic Acid Receptor Alpha (RARE), DR5 submotif (AID 2282934; active = hit-call score of the fitted dose curve at least 0.9, where 1 is the maximum; inactive = score below 0.9). To be noted: HepG2 Attagene cis-factorial RARE DR5 reporter, mRNA; actives raise or lower the signal. In short, it runs like this:
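After 24 h of chemical exposure, transiently transfected HepG2 cells were lysed for total RNA; the DR5-regulated reporter transcript was quantified via RT-PCR and capillary electrophoresis, with activity fitted bidirectionally against DMSO.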

The target of assay [17] is Retinoic acid receptor RXR-alpha (Homo sapiens) (UniProt P19793). The assay is described as follows: ATG_RXRa_TRANS: Attagene TRANS-FACTORIAL HepG2 Assay for human Retinoid X Receptor alpha (RXRa) (AID 2283012). In short, it runs like this:
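HepG2 cells transiently transfected with GAL4-UAS reporter units and chimeric RXRa-Gal4 protein, treated 24 h. Reporter mRNA measured by RT-PCR, fluorescent labelling, HpaI digestion and capillary electrophoresis. Induction fitted against DMSO.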

Assay [18] has as its target human RAR-related Orphan Receptor beta (RORb), RORB (gene 6096) (UniProt Q92753). The assay can be described thus: ATG_RORb_TRANS: Attagene TRANS-FACTORIAL HepG2 Assay for human RAR-related Orphan Receptor beta (RORb) (AID 2283010). A digest of the protocol:
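HepG2 cells transiently transfected with GAL4-UAS reporter units expressing chimeric NR-Gal4 protein; reporter mRNA measured 24 h after dosing by RT-PCR, 6-FAM labelling and capillary electrophoresis. Gain-of-signal fitted relative to DMSO baseline.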

Nuclear receptor subfamily 4 group A member 2 (Homo sapiens), sequence (P43354 whole entry, looked up, the tested form may be a part): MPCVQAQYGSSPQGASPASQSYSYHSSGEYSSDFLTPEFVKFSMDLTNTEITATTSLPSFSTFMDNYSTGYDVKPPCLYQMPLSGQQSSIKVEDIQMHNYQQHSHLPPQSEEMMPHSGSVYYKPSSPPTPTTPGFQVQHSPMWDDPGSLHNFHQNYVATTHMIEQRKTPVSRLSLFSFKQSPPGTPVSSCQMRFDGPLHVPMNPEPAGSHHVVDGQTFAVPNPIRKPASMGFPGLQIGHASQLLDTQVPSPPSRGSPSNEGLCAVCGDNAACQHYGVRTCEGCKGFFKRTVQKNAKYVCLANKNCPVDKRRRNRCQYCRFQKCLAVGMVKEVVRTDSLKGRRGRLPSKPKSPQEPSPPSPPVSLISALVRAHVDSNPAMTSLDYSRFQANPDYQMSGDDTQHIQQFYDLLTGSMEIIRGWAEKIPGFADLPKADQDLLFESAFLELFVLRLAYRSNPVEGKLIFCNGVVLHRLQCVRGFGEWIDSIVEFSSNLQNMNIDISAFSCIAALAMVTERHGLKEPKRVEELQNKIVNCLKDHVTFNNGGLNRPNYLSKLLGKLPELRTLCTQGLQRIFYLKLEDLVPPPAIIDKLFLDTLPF
Nuclear receptor subfamily 1 group I member 3 (Homo sapiens), sequence (Q14994 whole entry, looked up, the tested form may be a part): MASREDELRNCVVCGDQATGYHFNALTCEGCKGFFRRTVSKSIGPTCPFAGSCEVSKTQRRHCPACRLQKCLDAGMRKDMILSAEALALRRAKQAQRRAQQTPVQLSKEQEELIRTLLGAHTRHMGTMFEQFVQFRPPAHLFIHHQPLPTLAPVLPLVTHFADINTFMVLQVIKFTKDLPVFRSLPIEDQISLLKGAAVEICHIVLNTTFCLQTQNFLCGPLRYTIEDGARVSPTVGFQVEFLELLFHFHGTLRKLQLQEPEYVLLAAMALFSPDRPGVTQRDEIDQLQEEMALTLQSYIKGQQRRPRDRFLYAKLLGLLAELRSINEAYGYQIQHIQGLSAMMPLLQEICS
human Thyroid Receptor alpha (THRa1), THRA (gene 7067), sequence (P10827 whole entry, looked up, the tested form may be a part): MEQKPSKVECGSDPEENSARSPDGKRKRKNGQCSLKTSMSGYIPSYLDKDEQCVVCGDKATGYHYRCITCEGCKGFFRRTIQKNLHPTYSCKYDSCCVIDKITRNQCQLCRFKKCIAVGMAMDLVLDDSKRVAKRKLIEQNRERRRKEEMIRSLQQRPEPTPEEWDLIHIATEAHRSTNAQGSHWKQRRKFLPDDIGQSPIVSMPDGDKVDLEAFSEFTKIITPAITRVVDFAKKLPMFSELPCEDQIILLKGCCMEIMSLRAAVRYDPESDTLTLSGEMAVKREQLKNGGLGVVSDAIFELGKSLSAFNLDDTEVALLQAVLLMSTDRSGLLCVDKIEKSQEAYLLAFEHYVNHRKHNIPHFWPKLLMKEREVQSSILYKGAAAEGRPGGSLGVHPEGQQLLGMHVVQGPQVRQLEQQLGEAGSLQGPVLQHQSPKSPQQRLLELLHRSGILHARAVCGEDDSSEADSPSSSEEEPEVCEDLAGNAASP
Peroxisome proliferator-activated receptor gamma (Homo sapiens), sequence (P37231 whole entry, looked up, the tested form may be a part): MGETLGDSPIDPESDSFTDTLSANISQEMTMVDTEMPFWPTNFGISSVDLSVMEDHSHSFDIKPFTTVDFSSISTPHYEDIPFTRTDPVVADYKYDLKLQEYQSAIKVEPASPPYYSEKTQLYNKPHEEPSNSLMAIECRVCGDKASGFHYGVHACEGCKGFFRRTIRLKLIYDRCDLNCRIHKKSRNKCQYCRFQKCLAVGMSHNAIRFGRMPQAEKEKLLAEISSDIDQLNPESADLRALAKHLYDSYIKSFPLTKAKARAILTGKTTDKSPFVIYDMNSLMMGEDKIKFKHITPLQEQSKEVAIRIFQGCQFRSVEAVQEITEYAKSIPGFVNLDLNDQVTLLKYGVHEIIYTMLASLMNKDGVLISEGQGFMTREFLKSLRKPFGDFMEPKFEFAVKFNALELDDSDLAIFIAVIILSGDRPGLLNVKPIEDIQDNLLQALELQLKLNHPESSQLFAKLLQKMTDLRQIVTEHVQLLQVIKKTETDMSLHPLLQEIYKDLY
Retinoic acid receptor alpha (Homo sapiens), sequence (P10276 whole entry, looked up): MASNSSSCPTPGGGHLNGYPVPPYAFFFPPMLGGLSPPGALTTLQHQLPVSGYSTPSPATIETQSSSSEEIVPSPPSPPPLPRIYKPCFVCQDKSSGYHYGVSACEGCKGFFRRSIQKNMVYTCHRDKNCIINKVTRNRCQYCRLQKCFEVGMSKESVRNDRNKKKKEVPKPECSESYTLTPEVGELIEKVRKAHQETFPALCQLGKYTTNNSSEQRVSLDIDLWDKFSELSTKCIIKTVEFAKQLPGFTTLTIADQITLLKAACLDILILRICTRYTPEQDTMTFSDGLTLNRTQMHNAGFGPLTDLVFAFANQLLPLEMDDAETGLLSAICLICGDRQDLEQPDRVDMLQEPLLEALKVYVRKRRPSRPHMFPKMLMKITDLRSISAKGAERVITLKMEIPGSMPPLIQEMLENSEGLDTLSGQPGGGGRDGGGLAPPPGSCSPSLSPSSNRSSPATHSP
Aryl hydrocarbon receptor (Homo sapiens), sequence (P35869 whole entry, looked up): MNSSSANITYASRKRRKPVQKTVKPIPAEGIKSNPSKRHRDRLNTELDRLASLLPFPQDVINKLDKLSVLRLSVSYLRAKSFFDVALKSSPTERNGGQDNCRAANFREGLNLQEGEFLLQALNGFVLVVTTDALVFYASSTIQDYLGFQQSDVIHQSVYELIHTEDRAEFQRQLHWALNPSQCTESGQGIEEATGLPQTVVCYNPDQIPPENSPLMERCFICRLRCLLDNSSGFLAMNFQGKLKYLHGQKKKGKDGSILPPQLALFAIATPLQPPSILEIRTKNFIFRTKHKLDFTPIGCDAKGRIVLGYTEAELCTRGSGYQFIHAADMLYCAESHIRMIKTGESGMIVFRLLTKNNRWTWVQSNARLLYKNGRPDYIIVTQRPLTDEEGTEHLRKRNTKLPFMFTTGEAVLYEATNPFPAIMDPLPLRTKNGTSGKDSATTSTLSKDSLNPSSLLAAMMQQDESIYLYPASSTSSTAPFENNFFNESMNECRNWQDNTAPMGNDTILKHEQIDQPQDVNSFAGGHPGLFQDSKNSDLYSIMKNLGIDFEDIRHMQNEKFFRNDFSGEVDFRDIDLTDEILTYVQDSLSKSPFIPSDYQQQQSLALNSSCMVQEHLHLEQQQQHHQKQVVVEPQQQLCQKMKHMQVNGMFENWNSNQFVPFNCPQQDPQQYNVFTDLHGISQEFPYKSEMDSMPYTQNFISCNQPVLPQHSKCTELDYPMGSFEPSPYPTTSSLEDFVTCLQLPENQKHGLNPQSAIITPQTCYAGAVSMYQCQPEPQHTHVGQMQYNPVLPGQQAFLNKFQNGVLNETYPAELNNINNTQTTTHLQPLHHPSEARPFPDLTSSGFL
human Peroxisome Proliferator-activated Receptor delta (PPARd), PPARD (gene 5467), sequence (Q03181 whole entry, looked up, the tested form may be a part): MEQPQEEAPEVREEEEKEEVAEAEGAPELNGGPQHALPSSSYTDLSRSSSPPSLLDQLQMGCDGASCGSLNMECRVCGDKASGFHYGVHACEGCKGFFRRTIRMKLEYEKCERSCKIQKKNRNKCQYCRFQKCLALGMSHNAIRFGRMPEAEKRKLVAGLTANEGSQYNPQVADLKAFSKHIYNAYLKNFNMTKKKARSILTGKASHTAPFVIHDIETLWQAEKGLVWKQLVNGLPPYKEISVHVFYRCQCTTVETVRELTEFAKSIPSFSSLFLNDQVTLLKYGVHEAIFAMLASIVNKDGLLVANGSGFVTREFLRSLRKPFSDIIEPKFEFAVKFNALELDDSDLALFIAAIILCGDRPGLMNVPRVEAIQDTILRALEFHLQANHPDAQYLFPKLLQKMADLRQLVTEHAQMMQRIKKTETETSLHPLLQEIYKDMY
Oxysterols receptor LXR-alpha (Homo sapiens), sequence (Q13133 whole entry, looked up, the tested form may be a part): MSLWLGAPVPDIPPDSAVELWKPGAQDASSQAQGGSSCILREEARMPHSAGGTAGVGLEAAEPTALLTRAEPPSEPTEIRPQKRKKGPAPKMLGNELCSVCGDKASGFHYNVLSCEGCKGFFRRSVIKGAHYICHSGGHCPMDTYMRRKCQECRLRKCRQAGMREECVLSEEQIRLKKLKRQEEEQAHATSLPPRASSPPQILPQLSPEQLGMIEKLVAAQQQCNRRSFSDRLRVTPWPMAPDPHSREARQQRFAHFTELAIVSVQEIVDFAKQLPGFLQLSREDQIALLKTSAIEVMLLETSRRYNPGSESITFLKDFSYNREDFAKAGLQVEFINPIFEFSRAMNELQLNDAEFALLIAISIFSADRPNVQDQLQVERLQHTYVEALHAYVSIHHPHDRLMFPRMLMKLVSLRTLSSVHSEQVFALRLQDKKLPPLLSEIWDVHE
Oxysterols receptor LXR-beta (Homo sapiens), sequence (P55055 whole entry, looked up, the tested form may be a part): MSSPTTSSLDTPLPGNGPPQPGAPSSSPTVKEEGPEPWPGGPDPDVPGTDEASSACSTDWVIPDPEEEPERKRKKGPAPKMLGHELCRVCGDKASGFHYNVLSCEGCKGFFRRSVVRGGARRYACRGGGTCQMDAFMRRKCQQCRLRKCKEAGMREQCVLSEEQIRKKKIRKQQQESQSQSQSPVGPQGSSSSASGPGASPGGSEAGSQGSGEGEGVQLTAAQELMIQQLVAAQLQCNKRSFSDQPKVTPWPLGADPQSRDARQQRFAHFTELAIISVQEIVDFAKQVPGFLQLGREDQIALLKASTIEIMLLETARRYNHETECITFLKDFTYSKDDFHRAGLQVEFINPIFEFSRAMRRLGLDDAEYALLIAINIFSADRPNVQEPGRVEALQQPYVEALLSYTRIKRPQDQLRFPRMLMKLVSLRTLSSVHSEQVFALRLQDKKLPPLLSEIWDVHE

For `CC/C=C\CC1=C(C)CCC1=O`, the outcome in assay [1], in assay [2], in assay [3], in assay [4], in assay [5] and in assay [6] was inactive. In assay [7], the outcome was inactive. For the same compound, the AC50 in assay [8] was 23.9 µM (active); in [9], 92.5 µM (active).
For `COc1ccccc1OCC(O)CO` (configuration not stated), the outcome in assay [1], in assay [3], in [7], in assay [10], in assay [11] and in assay [12] was inactive. Besides, the compound was classed as inactive in [13] and in [9].
Regarding `CN(C)c1ccc(C(c2ccccc2)c2ccc(N(C)C)cc2)cc1`, the call in assay [1], in assay [2], in [3], in assay [14], in assay [4] and in assay [7] was inactive. Also, the result in [10], in [13] and in assay [15] was inactive. Moreover, the AC50 in assay [9] is 75.8 µM (active).
As to `c1cc(N(CC2CO2)CC2CO2)ccc1Cc1ccc(N(CC2CO2)CC2CO2)cc1` (configuration not stated), the compound was called inactive in [16], in [3], in assay [14], in assay [5], in assay [7] and in assay [11]. In addition, the compound was called inactive in assay [8] and in [15]. Besides, the half-maximal activity concentration (AC50) in [10] is 70.9 µM (active).
As to `O=C1NC(=O)[C@@H]2CC=CC[C@H]12`, the outcome in assay [16], in [14], in [6], in assay [11] and in assay [13] was inactive.
With `C1=CCC=C1`, the call in [1], in assay [14], in [17] and in [13] was inactive.
Turning to `CCCCOC(=O)COc1ccc(Cl)cc1Cl`, the result in assay [16], in assay [2], in [3], in assay [7], in assay [8] and in assay [18] was inactive. For the same compound, the compound was called inactive in assay [9].
